An excerpt weighted towards active compounds, which were near 15% of everything screened.
RORgamma inh – ROR gamma (mouse) transcription inhibition; P51450; Drosophila S2 Gal4-RORgamma UAS-luciferase reporter, 20 h; Potency, µM (top dose mostly 53.6 µM), for the others: at the highest dose activity change, negative = inhibition, actives largely listed as inhibitors; actives 5.4% (n = 310,000); further: nearly all actives have a fitted effect of over 60% in size
Target sequence (P51450 whole entry, looked up, the tested form may be a part): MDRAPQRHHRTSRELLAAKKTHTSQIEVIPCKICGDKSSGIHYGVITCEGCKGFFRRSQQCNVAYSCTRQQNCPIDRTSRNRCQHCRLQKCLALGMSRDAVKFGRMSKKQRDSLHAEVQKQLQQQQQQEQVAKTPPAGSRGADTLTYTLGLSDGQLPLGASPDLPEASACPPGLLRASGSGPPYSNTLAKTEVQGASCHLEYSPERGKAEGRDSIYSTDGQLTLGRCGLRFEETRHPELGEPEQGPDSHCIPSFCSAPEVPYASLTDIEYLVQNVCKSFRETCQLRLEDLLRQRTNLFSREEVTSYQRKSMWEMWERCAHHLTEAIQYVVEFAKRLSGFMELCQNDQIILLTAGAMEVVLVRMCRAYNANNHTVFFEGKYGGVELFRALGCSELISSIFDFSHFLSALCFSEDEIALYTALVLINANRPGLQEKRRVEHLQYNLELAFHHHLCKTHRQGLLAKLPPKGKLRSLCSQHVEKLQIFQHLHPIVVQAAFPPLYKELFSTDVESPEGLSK
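Luciferase reporter read in Schneider cells carrying Gal4-RORγ (mouse) and UAS-Photinus luciferase; cells given compound 1 h before 700 uM copper sulfate induction, then incubated 20 h at ambient temperature.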
DT40 TDP1 no CPT – qHTS for Inhibitors of human tyrosyl-DNA phosphodiesterase 1 (TDP1): qHTS in cells in absence of CPT; DT40 Tdp1-/- hTDP1 cells, no CPT, ATP luminescence, 48 h; Potency, µM (doses to about 46.2 µM), for the others: at the highest dose activity change, negative = growth inhibition, usual class: inhibitors; actives 15% (n = 420,000); AID 686978, 2013; further: nearly all actives have a fitted effect of over 55% in size
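Growth of hTDP1-complemented DT40 Tdp1-knockout cells is measured by ATP luminescence after at least 48 hr compound exposure at 37 °C, with DMSO substituting for the 20 nM CPT used in the parallel screen.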
VP16 counter – counter-screen for ROR gamma inhibitors: Gal4-VP16 reporter; Drosophila S2 Gal4-VP16 UAS-luciferase, luminescence, 20 h; Potency, µM (series often up to 53.6 µM), for the others: at the top dose activity, negative = inhibition, actives largely listed as inhibitors; actives 3.5% (n = 310,000); AID 2546;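 further: Gal4-VP16 expression switched on by copper sulfate through the metallothionein promoter; nearly all actives have a fitted effect of over 50% in size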
ELG1 DNA repair – inhibitors of ELG1-dependent DNA repair in HEK293T cells; Potency, µM (doses to about 46.1 µM), inactives show at the highest dose activity change, negative = inhibition, actives largely listed as inhibitors; actives 2.3% (n = 330,000); HEK293T ELG1-luciferase reporter, luminescence, 16 h; DNA damage induced by 5-fluorouridine; further: nearly all actives have a fitted effect of over 55% in size
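Reporter activity after DNA damage by 5-fluorouridine is monitored. Compound-treated cells incubate 16 hr at 37 °C, then ONE-Glo is added for 30 min before luminescence reading.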
12-LOX inh – ALOX12 (human) lipoxygenase inhibition | AID 1671190 | purified 12hLO, xylenol orange hydroperoxide absorbance | P18054 | Potency, µM (titrated, usually from 108 µM), inactives show at the top dose activity change, negative = inhibition, hits mostly inhibitors | actives 1.1% (n = 580,000)
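Hydroperoxide product was detected by ferrous iron/xylenol orange as the 573 to 405 nm absorbance ratio. Arachidonic acid at 40 uM (final) was turned over for 30 min at room temperature by 150 nM human 12hLO, pH 7.0 Hepes buffer, after 15 min compound preincubation.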
DT40 TDP1 CPT – growth inhibition of DT40 Tdp1-/-;hTDP1 cells with camptothecin (screen for TDP1 inhibitors); chicken DT40 Tdp1-/-;hTDP1 cells + 20 nM CPT, ATP luminescence, 48 h; Potency, µM (highest dose often 46.2 µM), without a hit: top-dose activity change, negative = growth inhibition, most hits filed as inhibitors; actives 12% (n = 420,000); AID 686979; further: nearly all actives have a fitted effect of over 55% in size
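Cell growth measured by CellTiter-Glo luminescence after a minimum 48 h, 37 C compound exposure with 20 nM CPT in Tdp1-knockout DT40 cells stably expressing hTDP1, seeded 400/well; qHTS titration format.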
Active calls of the source: *; u = inconclusive; x = no result shown; ! = not active in a repeat; [ ] = dose if it differs, or a comment. The call rests on the fitted dose curve; in most records, active means well fitted curve in the direction sought with a large enough effect; inconclusive means small, poorly fitted or top-dose-only effect, or another doubt; inactive means no such curve, though single readings can be large; an effect the other way counts as inactive or inconclusive. On the % scale 0 is the no-effect control and ±100 the full control effect; potency means the concentration at half of the fitted maximal effect.

SMILES	RORgamma inh	DT40 TDP1 no CPT	VP16 counter	ELG1 DNA repair	12-LOX inh	DT40 TDP1 CPT
CC(C)CCn1c(CN2CCN(Cc3ccccc3)CC2)nc2c1c(=O)n(C)c(=O)n2C	15.2%	16.4µM*	-1.7%	u	-20.5%	u
CCCC(O)(CCC)C(=O)NN1CCCCC1	10.5%	u	-7.2%	9.9%	-9.2%	23.1µM*
CCN1CCCC1CNCC(O)COc1ccc(C(C)(C)C)cc1C (centres undefined)	-48.2%	5.8µM*	1.0%	-2.8%	-19.8%	6.51µM*
Cc1ccc(C2CC(=O)Nc3c2c(C)nn3-c2ccc3nncn3n2)cc1C (centres undefined)	x	x	x	x	7.3%	x
COc1ccc(C(=O)N2CCCC(C(=O)Nc3ccc(C)cc3)C2)c2ccccc12 (centres undefined)	x	x	x	x	31.0%	x
Cn1ncc(N2CCC(CNC(=O)c3cccc(-n4cnnc4)c3)C2)cc1=O (centres undefined)	x	x	x	x	6.6%	x
Cc1nc2c(=O)n(-c3ccc(F)cc3F)nc(C)c2s1	1.3%	-4.6%	-6.5%	-7.0%	u	5.1%
Cn1c(N)c(C(=O)CSc2nn(-c3ccccc3)c(=S)s2)c(=O)n(C)c1=O	x	16.4µM*	x	u	8.2%	u
CCOC(=O)N1CCN(C(=S)Nc2cc(S(=O)(=O)N3CCOCC3)ccc2Cl)CC1	0.8%	18.4µM*	-7.2%	u	-1.6%	u
CCC1CN(S(=O)(=O)c2ccc3c(c2)NC(=O)CC(=O)N3)c2cc(Cl)ccc2O1 (centres undefined)	u	20.6µM*	4.4%	-15.6%	-5.2%	16.4µM*
NC1(C#Cc2ccc3oc(=O)c(-n4cc(-c5ccsc5)nn4)cc3c2)CCCCC1	x	8.2µM*	x	-0.5%	-12.2%	8.2µM*
CCC(=O)N1CC(C(=O)N2CCN(c3ccccn3)CC2)C2(CCOCC2)C1 (centres undefined)	x	x	x	x	23.9%	x
COc1ccc(Cl)cc1NC(=S)NCc1ccccn1	u	u	u	u	5.9%	u
CN(CC(=O)Nc1ccc(Cl)c(C(F)(F)F)c1)C(=O)c1cccc2cccnc12	x	23.1µM*	x	-19.3%	30.8%	u
CCc1ccc(CN(C)C(=O)c2cc(COc3ccc(-n4cncn4)cc3)on2)cc1	u	14.6µM*	0.8%	-12.5%	33.5%	u
CCOC(=O)N1CCN(C(=S)NC(=O)/C=C/c2ccc(C)cc2)CC1	5.01µM*	-0.1%	5.62µM*	0.0%	-17.9%	-16.8%
COc1ccc(C2C3=C(CC(C)(C)CC3=O)Oc3ncn(CC(C)C)c(=N)c32)cc1 (centres undefined)	13.7%	u	0.8%	18.9%	-4.2%	u
O=C(CCCN1C(=O)/C(=C/c2cccs2)SC1=S)Nc1cccnc1	7.2%	-4.8%	-7.2%	8.4%	-14.4%	9.0%
O=C(CCN1C(=O)/C(=C/C=C/c2ccccc2)SC1=S)Nc1ccccn1	-36.3%	u	-6.5%	u	u	16.4µM*
CNS(=O)(=O)c1cc(C(=O)NCC2(c3ccccc3)CC2)cc(C)c1C	x	x	x	x	-0.8%	x
CCOc1ccccc1NC(=S)NCc1cccn1C	11.2µM*	-7.0%	20µM*	-1.9%	13.1%	-2.9%
O=c1nc2sc3ccccc3n2c(=O)n1-c1ccc(Cl)c(Cl)c1	x	10.3µM*	x	x	-28.3%	u
O=C(NCCN1CCOC1=O)c1cn(CCC2CCCCN2)nn1 (centres undefined)	x	x	x	x	16.5%	x
COc1ccc(-c2nnc3ccc(Nc4ccc(F)cc4)nn23)cc1	x	x	x	x	-7.0%	x
CCOc1cc(C)c(Cl)cc1S(=O)(=O)n1cnc2ccccc21	4.7%	u	3.3%	-0.2%	u	-28.1%
SMILES	RORgamma inh	DT40 TDP1 no CPT	VP16 counter	ELG1 DNA repair	12-LOX inh	DT40 TDP1 CPT
CCOc1ccc(NCC(=O)N/N=C/C=C/c2ccccc2)cc1	u	u	u	3.4%	-4.3%	u
CCCCCn1c(C(C)NC(=O)CCC)nc2ccccc21 (centres undefined)	-20.8%	18.4µM*	25.2%	-6.3%	17.7%	11.6µM*
CCn1c(=O)c(C(=O)NCc2cccnc2)c(O)c2ccccc21	2.6%	u	-9.9%	u	7.2%	u
CCC1(N2CCN(C(=O)c3ccc(N(C)C)cc3)CC2)CCN(C(=O)NC)C1 (centres undefined)	x	x	x	x	17.6%	x
O=[N+]([O-])c1ccc(N/N=C/c2c[nH]c3ccccc23)cc1	u	16.4µM*	-15.0%	u	u	u
COc1ccc(-c2ccc3nnc(CNC(=O)C(C)Oc4ccccc4)n3n2)cc1 (centres undefined)	x	x	x	x	-2.0%	x
CC(=O)Oc1ccc(-c2cccc(C(=O)OCC(=O)N(C)c3ccccc3)c2)cc1	2.8%	23.1µM*	-0.4%	-28.7%	10.4%	u
CNC(=O)[C@@H]1C[C@H]1[C@@H](NC(=O)OCc1ccccc1)c1ccccc1	12.6µM*!	-1.7%	4.5%	u	3.9%	2.9%
O=C1CC(c2ccccc2Oc2cccc(Cl)c2)C(n2cncn2)C(=O)C1C1NCCc2ccccc21 (centres undefined)	1.8%	5.1%	-8.1%	u	31.6µM*	7.4%
CCCCCOC(=O)CCC	x	x	x	x	-1.1%[176 µM]	x
COc1ccc(CCNc2oc(/C=C/c3cc(OC)c(OC)c(OC)c3)nc2C#N)cc1OC	x	11.6µM*	x	x	-20.0%	13µM*
Cc1cc2nc(C(=O)Nc3ccc(Br)cc3)c(N3CCOCC3)nc2cc1C	x	x	x	x	-0.7%	x
Cc1ccc(S(=O)(=O)Oc2c(C)occc2=O)cc1	x	x	x	x	18.4%	x

Screens deposited in PubChem BioAssay by National Center for Advancing Translational Sciences (NCATS).
